An excerpt weighted towards active compounds, which were near 3.4% of everything screened.
PLCb3 inh: PLC-beta3 (human) inhibition, primary screen; Q01970; AID 720704; Purified PLC-beta3, fluorogenic substrate, fluorescence; inhibition, % at 12.2 µM; 370,000 compounds, 0.18% hits; in the data active = inhibition above about 11%;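 note: 0% = median of compound wells on plate and 100% = full blocker control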
HGIII-sPLA2 inh: Inhibits HGIII-sPLA2 liposome hydrolysis, primary screen | Q9NZ20 | QFRET BODIPY PC-A2 liposome hydrolysis, fluorescence | inhibition, % at 12.2 µM | 370,000 compounds, 0.56% hits | AID 743126;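 active = inhibition above mean plus 3 SD of compounds lying within the high and low control bounds, cut at about 19% in these data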;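 note: 0% = median of test compound wells and 100% = no enzyme DMSO wells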
ADAM10 inh: inhibitors of human ADAM10; recombinant ADAM10, EDANS/DABCYL FRET peptide cleavage, 3 h; inhibition, % at 7 µM; 370,000 compounds, 0.62% hits; AID 720582;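 active = inhibition above a per-campaign cutoff equal to the mean of compounds falling between control-based bounds plus 3 SD, cut at about 20% in these data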;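 note: 0% = DMSO wells while the 100% control is not disclosed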
PLC-gamma1 inh: blocks human PLC-gamma1 enzyme activity. inhibition, % at 12.2 µM. 370,000 compounds, 0.84% hits. purified PLC-gamma1, fluorogenic substrate, fluorescence. P19174; in the data active = inhibition above about 9.5%
Target sequence (P19174 whole entry, looked up): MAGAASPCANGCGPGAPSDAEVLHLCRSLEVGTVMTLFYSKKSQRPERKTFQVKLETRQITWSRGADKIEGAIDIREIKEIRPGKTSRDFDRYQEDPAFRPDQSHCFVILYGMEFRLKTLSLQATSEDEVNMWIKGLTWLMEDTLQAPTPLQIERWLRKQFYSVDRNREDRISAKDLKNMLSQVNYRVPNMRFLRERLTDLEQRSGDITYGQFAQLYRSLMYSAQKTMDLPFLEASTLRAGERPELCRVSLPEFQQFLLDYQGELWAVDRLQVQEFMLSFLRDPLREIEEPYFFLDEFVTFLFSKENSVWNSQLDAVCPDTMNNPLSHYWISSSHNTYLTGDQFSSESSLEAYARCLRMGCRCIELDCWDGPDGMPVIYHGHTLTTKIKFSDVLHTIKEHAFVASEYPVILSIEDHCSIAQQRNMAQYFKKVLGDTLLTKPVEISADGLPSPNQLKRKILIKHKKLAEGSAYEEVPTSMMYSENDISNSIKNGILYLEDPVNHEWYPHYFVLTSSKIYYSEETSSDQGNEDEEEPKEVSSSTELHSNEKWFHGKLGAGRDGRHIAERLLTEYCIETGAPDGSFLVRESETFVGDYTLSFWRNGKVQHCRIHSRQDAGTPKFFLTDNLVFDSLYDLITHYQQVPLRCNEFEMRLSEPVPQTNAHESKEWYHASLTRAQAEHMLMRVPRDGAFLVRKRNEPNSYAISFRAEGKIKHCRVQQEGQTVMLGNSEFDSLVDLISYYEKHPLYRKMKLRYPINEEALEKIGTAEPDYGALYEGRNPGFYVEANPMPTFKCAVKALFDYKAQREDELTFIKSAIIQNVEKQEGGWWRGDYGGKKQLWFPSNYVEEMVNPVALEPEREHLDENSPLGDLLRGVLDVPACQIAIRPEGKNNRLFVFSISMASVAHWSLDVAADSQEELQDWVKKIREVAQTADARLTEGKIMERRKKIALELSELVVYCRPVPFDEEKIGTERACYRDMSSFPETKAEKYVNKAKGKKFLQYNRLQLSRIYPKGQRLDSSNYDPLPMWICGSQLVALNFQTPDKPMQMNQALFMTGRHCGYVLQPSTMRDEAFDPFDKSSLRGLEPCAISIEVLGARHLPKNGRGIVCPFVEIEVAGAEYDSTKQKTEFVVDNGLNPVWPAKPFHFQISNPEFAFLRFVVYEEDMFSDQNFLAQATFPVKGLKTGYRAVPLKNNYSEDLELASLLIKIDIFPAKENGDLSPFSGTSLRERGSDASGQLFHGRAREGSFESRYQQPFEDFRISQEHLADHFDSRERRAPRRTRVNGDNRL
KLK7 zymogen act: activators of human kallikrein-7 zymogen. P49862. purified proKLK7, EDANS-DABCYL substrate fluorescence; 100% is mature enzyme control, 0% vehicle. activation, % at 7 µM. 370,000 compounds, 0.9% hits. AID 652039;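 active = activation above the mean of all tested compounds plus 3 SD, computed per campaign excluding outliers beyond control limits, cut at about 13% in these data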
ADAM17 inh: inhibits human ADAM17; AID 720648; recombinant ADAM17, EDANS/DABCYL FRET peptide cleavage; P78536; 370,000 compounds, 0.83% hits; inhibition, % at 6.95 µM;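 active = inhibition above the mean of compounds lying between control limits plus 3 SD, set per campaign, cut at about 8.5% in these data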;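 note: 0% = DMSO-only wells as the low control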
KLK7 act conf: confirmation of human kallikrein-7 zymogen activators. purified proKLK7, EDANS-DABCYL substrate fluorescence; scaled: vehicle 0, mature enzyme 100. 3,200 compounds, 68% hits. activation, % at 7 µM. shares compounds with KLK7 zymogen act. AID 686949;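 active = activation, as change over the incubation, above the mean of all tested compounds plus 3 SD, cut at about 13% in these data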
EDANS interfere: counter-screen for kallikrein-7 activators: EDANS-DABCYL optical interference | shares compounds with KLK7 zymogen act | EDANS-DABCYL substrate fluorescence interference, no enzyme, 4 h; solvent 0%, active enzyme control 100% | activation, % at 7 µM | 3,200 compounds, 80% hits;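 active = activation above the all-compound mean plus 3 SD, ignoring values outside control-based bounds, cut at about 4.8% in these data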;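 note: value is the 4 h activation minus the activation read at time zero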
EDANS interf: optically interferes with EDANS-DABCYL fluorescence, kallikrein-7 activator counter-screen. shares compounds with KLK7 zymogen act. EDANS-DABCYL peptide fluorescence interference, no enzyme. EC50, µM. 250 compounds, 20% hits. AID 720493;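 active = compounds that raise the fluorescence signal in this interference counterscreen, with EC50 at or below 10 µM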;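 note: intact quenched peptide substrate alone read at 355 nm excitation and 520 nm emission; signal is fluorescence gain from T0 to T4 after four hours at room temperature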
The depositor's hits bear a star; i = inactive; x = not tested or not shown.

SMILES | PLCb3 inh | HGIII-sPLA2 inh | ADAM10 inh | PLC-gamma1 inh | KLK7 zymogen act | ADAM17 inh | KLK7 act conf | EDANS interfere | others
COc1ccc(Cn2cc(CN3[C@@H](CC(C)C)COc4ccc(Cl)cc4S3(=O)=O)nn2)cc1 | 2 | 2 | 5 | 2 | 0 | 0 | x | x
CCCCN(C)CCNC(=O)c1cc2c(-c3cccc(OC)c3)nn(C)c2s1 | -263 | 1 | -198 | -204 | 13* | -95 | 10 | 15*
Cc1ccc(-c2cc(-c3nnc4sc(Cc5cccs5)nn34)[nH]n2)cc1 | -3 | -38 | -8 | 1 | 1 | 0 | x | x
Cc1[nH]c2ccccc2c1/C=N/n1cnnc1 | -1 | -3 | 1 | -2 | 0 | -1 | x | x
Cn1c(-c2cc3ccccc3oc2=O)nc2ccccc21 | -406 | 12 | -27 | -276 | -2 | -8 | x | x
COc1nc(OC)nc(N2CCC(C(=O)N(C)Cc3ccco3)CC2)n1 | -1 | 10 | -4 | 2 | 1 | 0 | x | x
O=C(Nc1ccc(Cl)cc1Cl)OC1CCC12CCC(c1ccccc1)CC2 (stereo not given) | -7 | 10 | 1 | 4 | x | -1 | x | x
COc1cc(/C=C/c2nc3ccccc3c(=O)[nH]2)ccc1O | -441 | -13 | -128 | -330 | 17* | -43 | -1 | 3
COC(=O)c1cc(S(=O)(=O)N2CCCN(C(C)=O)CC2)cn1C | 4 | 0 | -1 | -1 | 0 | 0 | x | x
O=C1c2ccccc2NC(c2ccco2)N1NS(=O)(=O)c1ccccc1 (stereo not given) | -137 | -2 | -242 | -113 | 14* | -87 | 3 | 4.8*
CCCCC1C(C#N)=C(C)NC2=C1C(=O)CC(C)(C)C2 (stereo not given) | i | -3 | i | i | 41* | -374 | 22* | 25*
COC(=O)c1cc(N2CCN(C)CC2)nc2ccccc12 | i | -16 | -269 | -396 | 61* | -101 | 15* | 13*
CCOc1ccc(NC(=O)c2ccc(NC(=O)c3cn4c5c(c(N6CCN(C)CC6)c(F)cc5c3=O)OCC4C)cc2)cc1 (stereo not given) | -206 | 3 | -205 | -222 | 43* | -47 | 10 | 8.4*
C/C(C=NNC(=O)CSc1nc2ccccc2n1Cc1ccccc1Cl)=C\c1ccccc1 | 0 | 2 | 4 | 3 | 0 | 5 | x | x
Cc1oc2c(cc(NS(=O)(=O)c3ccc(C(C)C)cc3)c3ccccc32)c1C(=O)O | -25 | -28 | 6 | -15 | -1 | 1 | x | x
COc1ccc(OC)c(/C=N/NC(=O)C(O)c2ccccc2)c1 (stereo not given) | i | 2 | i | i | 41* | i | 34* | 36*
COc1ccccc1C(=O)NC1CCCCN(Cc2cccc(F)c2)C1=O (stereo not given) | -1 | -4 | 3 | 0 | -1 | -1 | x | x
COc1ccc(OC)c(/C=C/C(=O)N2C(=O)c3cccc(N)c3C2=O)c1 | i | 1 | -285 | i | 44* | -92 | 654* | 689*
O=C(c1nc2nc(-c3cccs3)cc(C(F)(F)F)n2n1)N1CCN(Cc2ccccc2)CC1 | i | 6 | i | i | 26* | i | -5 | -9
CCC(c1nnnn1Cc1ccc(F)cc1)N(CCCO)Cc1cc2cc3c(cc2[nH]c1=O)OCO3 (stereo not given) | i | -14 | i | i | 26* | -170 | 0 | 1
Nn1c(SCc2c(Cl)cccc2Cl)nnc1-c1n[nH]c2c1CCC2 | -1 | 6 | -3 | -1 | -1 | -4 | x | x
Cn1c(=O)c2cc(NC(=O)CC(C)(C)C)ccc2n1-c1ccccc1F | -416 | -3 | i | -329 | 15* | -450 | -6 | -16
Oc1ccc(C=Nc2ccccc2-c2nc3ccccc3[nH]2)cc1 | i | -24 | i | i | 81* | i | 30* | 29*
O=C(Nc1cccc(C(F)(F)F)c1)C(SCCO)c1ccccc1 (stereo not given) | 1 | -15 | 1 | -1 | 0 | -1 | x | x
CC1(C(=O)Nc2cccc(C(F)(F)F)c2)Cc2c(-c3ccc4c(c3)OCO4)ccnc2O1 (stereo not given) | -12 | -11 | 6 | -7 | -1 | 4 | x | x
SMILES | PLCb3 inh | HGIII-sPLA2 inh | ADAM10 inh | PLC-gamma1 inh | KLK7 zymogen act | ADAM17 inh | KLK7 act conf | EDANS interfere | others
CC1=C(C#N)C(c2ccc(O)cc2)C(C#N)=C(C)N1 | -25 | -18 | -26 | -13 | 0 | -5 | x | x
CCOC(=O)c1cnn2c(C)cc(-c3ccc(F)cc3)nc12 | i | 8 | i | i | 26* | -236 | -4 | 17*
COC(=O)[C@]1(C)N[C@H](c2ccc(-c3cccc(Cl)c3)cc2)[C@@H]2C(=O)N(C)C(=O)[C@@H]21 | 1 | 9 | -10 | 0 | 0 | 1 | x | x
Cc1c(CCC(=O)NCCCN2CCCC2=O)c(=O)oc2cc(O)ccc12 | i | -2 | i | i | 73* | i | 65* | 84*
CCc1cc2c(CN3CCN(CC)CC3)cc(=O)oc2cc1O | i | -2 | i | i | 71* | i | 73* | 75*
O=C(COc1ccc(F)cc1Cl)Nc1nnc(-c2ccc(F)c(F)c2)o1 | -6 | -1 | 10 | -6 | x | 1 | x | x
CC1(C)Oc2cc3oc(=O)ccc3c3c2C2C1CCC(C)(O3)C2O (stereo not given) | i | 2 | i | i | 16* | -200 | 24* | 31*
O=C(OCC#CCSc1nnc(-c2cccc3ncccc23)o1)c1ccc(F)cc1 | -6 | 1 | -22 | -5 | x | -6 | x | x
NC(=O)NN=C1CCN2CCCc3cccc1c32 | i | -1 | -265 | i | 30* | -68 | 51* | 55*
COCCn1c2nc(=O)n(-c3ccccc3)c(=O)c-2nc2ccccc21 | i | -205 | -115 | i | 49* | -29 | 40* | 45*
COC(=O)[C@]12C[C@H](CC(=O)NCCc3ccccc3OC)C(=O)N(Cc3cccc4ccccc34)C1=C[C@H](C(C)(C)C)O[C@@H]2C | 0 | -1 | 16 | 5 | -1 | 4 | x | x
CCCOc1ccc(CSC(=N)N)cc1C(=O)OC | -8 | 3 | 11 | -53 | -1 | -4 | x | x
COC(=O)[C@H](C)N(Cc1cn(Cc2ccccc2)nn1)S(=O)(=O)c1ccccc1Br | 3 | 0 | 9 | -1 | 1 | 4 | x | x
Cc1cc(=O)oc2cc(NC(=O)c3ccccc3Cl)ccc12 | -287 | -5 | i | -184 | 13* | -417 | 12 | 12*
